Test results from PubChem BioAssay AID686979 (National Center for Advancing Translational Sciences (NCATS), 2013).
Among all 420,000 compounds or so, about 50,000 (12%) were called active. Inconclusive results (about 26%) are left out. The entries come from a sample that favours actives as a whole. A call without a number means that no potency is given here. A number with no mark means an inactive call. The call rests on the fitted dose curve; in most records, active means well fitted inhibition curve with a large enough effect; inconclusive means small, poorly fitted or top-dose-only effect; inactive means flat fitted curve, though single readings scatter.

Test: qHTS for Inhibitors of human tyrosyl-DNA phosphodiesterase 1 (TDP1): qHTS in cells in presence of CPT; further: nearly all actives have a fitted effect of over 55% in size
Conditions: chicken DT40 Tdp1-/-;hTDP1 cells + 20 nM CPT, ATP luminescence, 48 h; series mostly up to 46.2 µM
Outline: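 Chicken DT40 Tdp1-/- cells stably complemented with human TDP1 were seeded at 400 cells/well in medium containing 20 nM camptothecin, exposed to pin-transferred compounds, and grown at 37 °C for at least 48 hr. Viability was read as ATP luminescence.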
Potency means the concentration at half of the fitted maximal effect.

Row | Structure (SMILES) | Potency | activity change, negative = growth inhibition
1 | Cc1cc2c(=O)n(CC(=O)NCC(=O)Nc3ccc(C(C)C)cc3)cnc2s1 | inactive | 
2 | COc1ccc(NC(=O)c2sc3nc(-c4cc5cccc(OC)c5oc4=O)[nH]c(=O)c3c2C)cc1 | inactive | 
3 | Cc1cnc(NC(=O)CSc2c(Cl)cccc2Cl)s1 | 14.6 µM (active) | 
4 | CCOC(=O)c1ccc(NC(=O)CC2C(=O)N(c3cccc(OC)c3)C(=O)N2C2CCCCC2)cc1 (stereo not given) | 20.6 µM (active) | 
5 | COc1ccc(OC(C)C(=O)Nc2cccnc2)cc1 (stereo not given) | inactive | 
6 | Cc1ccc(C(=O)NCCNS(=O)(=O)c2ccccc2)cc1 | inactive | 
7 | CN=C1C=C/C(=N/N=c2\ccn(O)cc2C)C=C1C | inactive | 
8 | C=CCSc1ccc(S(=O)(=O)N2CCN(C)CC2)cn1 | inactive | 
9 | O=C(COc1cccc(Cl)c1)NCc1ccccc1 | inactive | 
10 | CC(=O)c1ccc(F)c(-c2cc(C)cc3c2OC(CNC(=O)Cc2c[nH]c4ccccc24)C3)c1 (stereo not given) |  | 11.9% [at 9.04 µM]
11 | Cc1ccccc1N1CCN(C(=O)c2cccnc2)CC1 | inactive | 
12 | O=C(Nc1c2c(nn1-c1cccc(Cl)c1)CS(=O)(=O)C2)c1cccs1 | inactive | 
13 | CC(C)Oc1ccc(Oc2ccc(C(F)(F)F)cn2)cc1 | inactive | 
14 | O=C(NCCc1ccccn1)c1cc(-c2ccc(Cl)cc2)nc2ccccc12 | 13 µM (active) | 
15 | COc1ccc(C(=O)OCC(=O)NCCCc2ccccc2)cc1OC | inactive | 
16 | COc1ccc(CNC(=O)C2CCCC2)cc1 | inactive | 
17 | O=C(COC(=O)c1ccc(F)c(S(=O)(=O)N2CCOCC2)c1)NCc1ccc2c(c1)OCO2 | inactive | 
18 | O=C(CN(c1cc(C(F)(F)F)ccc1Cl)S(=O)(=O)c1ccccc1)NCc1cccnc1 | 20.6 µM (active) | 
19 | C[n+]1ccc(C(=O)NCc2ccccc2)cc1 | inactive | 
20 | COc1ccccc1CNc1cc(-c2ccccc2CN(C)C)ncn1 | inactive | 
21 | Cc1ccc(C)c(N2CCN(C(=O)Cn3ncn4cccc4c3=O)CC2)c1 | inactive | 
22 | COC(=O)c1sc(NC(=O)c2ccc(OC)cc2OC)nc1C | inactive | 

Row | Structure (SMILES) | Potency | activity change, negative = growth inhibition
23 | O=C(Nc1cccc2cccnc12)c1ccc2sc([C@H]3C[C@H](O)[C@@H](CO)O3)nc2c1 | 18.4 µM (active) | 
24 | C[n+]1cc(-c2ccccc2)oc1-c1ccccc1 | inactive | 
25 | O=C(Nc1ccccc1)Nc1nc2ccccc2s1 | inactive | 
26 | CC(=O)c1ccc(S(=O)(=O)N(C)CCCC(=O)N(C)Cc2ccccc2F)cc1 | inactive | 
27 | COc1ccc(CCNC(=S)N2CCN(S(=O)(=O)c3ccc(Cl)cc3)CC2)cc1 | inactive | 
28 | O=C(NCc1ccc2c(c1)OCO2)c1ccc(Cl)s1 | inactive | 
29 | O=C(c1ccc(Oc2ccc(Cl)cc2)c([N+](=O)[O-])c1)N1CCCC1 | 13 µM (active) | 
30 | O=C(NCc1ccccn1)Nc1ccc(Cl)cc1 | inactive | 
31 | CC(=O)NC(Cc1ccccc1)C(=O)NC1CCN(c2ncccc2[N+](=O)[O-])CC1 (stereo not given) | inactive | 
32 | O=C(CCN1C(=O)c2ccccc2C1=O)NCCCn1ccnc1 | inactive | 
33 | CCOc1cccc(NC(=O)c2ccc(F)c(S(=O)(=O)N(CC)c3cccc(C)c3)c2)c1 | 18.4 µM (active) | 
34 | CN1CCNC(=O)C1CC(=O)NCCC1=CCCCC1 (stereo not given) | inactive | 
35 | Cc1nc2cnc(Nc3ccccc3)nc2n(Cc2ccc(F)cc2)c1=O | inactive | 
36 | CC1CN(C(=O)c2cccc(NS(=O)(=O)c3ccc(Br)cc3)c2)CC(C)O1 (stereo not given) | inactive | 
37 | Cc1ccc2c(=O)cc(C(=O)NCCc3ccc(S(N)(=O)=O)cc3)oc2c1C | inactive | 
38 | CN(C)S(=O)(=O)c1cccc(C(=O)OCC(=O)N2CCCC2=O)c1 | inactive | 
39 | O=C(c1nnc(-c2ccc(Cl)cc2)o1)C1CCCC1 | inactive | 
40 | Cc1cc(C(=O)CC#N)c(C)n1-c1c(C)n(C)n(-c2ccccc2)c1=O | inactive | 
41 | CCOC(=O)N1CCC(NC(=O)CCc2ccccc2)CC1 | inactive | 
42 | COc1ccc(-c2nn3c(-c4ccc(OC)cc4)nnc3c3ccccc23)cc1 | inactive | 
43 | O=C(COc1ccc(Cl)cc1)Nc1ccc(-c2nc3cc(Cl)ccc3o2)c(O)c1 | inactive | 
44 | Cn1cnc([N+](=O)[O-])c1Sc1n[nH]c(N)n1 | inactive | 

Row | Structure (SMILES) | Potency | activity change, negative = growth inhibition
45 | COC(=O)c1ccc(/C=N/OCC(=O)Nc2cc(F)ccc2F)cc1 | inactive | 
46 | CN(C)S(=O)(=O)c1cccc(NC(=O)COC(=O)/C=C/c2cccs2)c1 | inactive | 
47 | S=C(NCC1CCCO1)N1CCN(c2ccc(Cl)c(Cl)c2)CC1 (stereo not given) | 20.6 µM (active) | 
48 | COc1ccccc1Cn1c(CO)nc2ccccc21 | inactive | 
49 | O=C(COC(=O)c1ccccn1)NNC(=O)c1ccc([N+](=O)[O-])cc1 | inactive | 
50 | CCOC(=O)CNc1nc(Cl)nc(Nc2ccccc2)n1 | inactive | 
51 | CCCC(=O)Nc1nc2ccc(NC(=O)c3c(F)c(F)c(OC)c(F)c3F)cc2s1 | 0.92 µM (active) | 
52 | CC(Cc1cccs1)N(Cc1ccc(Cl)cc1)C(=O)c1ccncc1 (stereo not given) | inactive | 
53 | O=C(Nc1ccccc1)N1CCN(Cc2ccccc2)CC1 | inactive | 
54 | O=C(NC1CCCC1)C(c1ccco1)N(C(=O)c1ccco1)c1ccc(F)cc1 (stereo not given) | inactive | 
55 | CC(C)n1c(SCC(=O)Nc2ccccc2N2CCCCC2)nc2c1c(=O)n(C)c(=O)n2C | 29.1 µM (active) | 
56 | COc1ccc(C(=O)Nc2cc(C)ccc2NC(=O)COc2ccccc2)cc1 | inactive | 
57 | CC(C)(C)c1ccc(C(=O)NNC(=O)Cc2ccccc2)cc1 | inactive | 
58 | COc1ccc(-c2nc(S(=O)(=O)c3ccccc3)c(N3CCCCC3)o2)cc1 | 23.1 µM (active) | 
59 | COc1ccc(CCNC(=O)/C(C#N)=C2\N=C(NC(=O)c3cccs3)c3ccccc32)cc1 | 10.3 µM (active) | 
60 | CCOc1ccc(N(CC)S(=O)(=O)N2CCCC(C(=O)Nc3ccc(C(C)=O)cc3)C2)cc1 (stereo not given) | 20.6 µM (active) | 
61 | COc1ccc(C2=NN(C(=O)CCC(=O)O)C(c3cccs3)C2)cc1OC (stereo not given) | inactive | 
62 | Cn1c(=O)c2c(ncn2CCc2ccccc2)n(C)c1=O | inactive | 
63 | Cn1c(=O)c2c(ncn2CC(COCc2ccccc2Cl)OCc2ccccc2Cl)n(C)c1=O (stereo not given) | 25.9 µM (active) | 
64 | Cc1ccc2ncc(C(=O)Nc3ccc(OC(F)(F)F)cc3)c(=O)n2c1 | inactive | 
65 | c1ccc(-c2ccc(OCCN3CCOCC3)cc2)cc1 | inactive | 
